These entries were drawn from the full list.
aSyn 5UTR act: Activators working through SNCA 5'UTR binding (MLPCN); alpha-synuclein 5'UTR reporter, activators screen; activity score, % (tested at 7.5 µM), hits read low; 300,000 compounds, 7.1% hits; AID 1814; in the data active = activity score below about -60%
* hit, by the source's call.

SMILES	aSyn 5UTR act
COc1ccccc1CC(=O)Nc1cc2oc3ccccc3c2cc1OC	-129*
CC(=O)c1sc(NC(=O)c2ccc(C)c(C)c2)nc1C	-86*
CCOc1cccc2cc(-c3cn4cc(C)ccc4n3)c(=O)oc12	-83*
Cc1csc(SCC(=O)Nc2nc3ccccc3s2)n1	-100*
COCCn1c(C)cc(C(=O)COC(=O)c2ccc(Br)o2)c1C	-100*
O=C(Nc1nc(-c2cccnc2)cs1)c1cccc([N+](=O)[O-])c1	-84*
COc1ccc(-c2cc(C(=O)N3CCCc4ccccc43)no2)cc1	-107*
Cc1ccc(O)c(-c2cc(-c3cccc(F)c3)n[nH]2)c1	-96*
COc1ccc(-n2nc(N)c(C(N)=O)n2)cc1	-68*
CN(C)CCCNc1c2ccccc2nc2ccccc12	71
COc1ccc2c(c1)CCc1c-2n[nH]c1C(=O)NCCC(C)C	-71*
O=C(O)c1ccc(N/N=C/C(Br)=C/c2ccccc2)cc1	-242*
CCCCC(=O)Nc1ccc2c(c1)oc1ccccc12	-251*
C=CCC1(CC=C)CCCN1C(=O)c1cc(COc2ccc(C)nc2)on1	-78*
Cc1nc(-c2ccc(Cl)cc2)sc1C1(C)CC(c2ccccc2)=NO1 (configuration not stated)	-134*
COc1cc2c(cc1NC(=O)c1ccncc1)oc1ccccc12	-132*
CCCc1ccc(-c2ccc(/C=C/C(=O)O)cc2)nc1	115
CCCCn1c(=O)[nH]c(=O)c2c1nc(Cn1ncc(Cl)c(Cl)c1=O)n2CCC	-106*
CN1C/C(=C\c2ccc(N3CCOCC3)cc2)C(=O)/C(=C/c2ccc(N3CCOCC3)cc2)C1	-427*
O=C(Nc1nccs1)c1sc2ccccc2c1Cl	53
Cc1ccc(-c2nnc(-c3cccc(NC(=O)c4cccs4)c3)o2)cc1	-94*
CCCN(CCC)CCNC(=O)CCC(=O)Nc1ccc2nc(N3CCOCC3)cc(C)c2c1	-90*
Cc1cc(C)c2c(N)c(C(=O)Nc3ccccc3Cl)sc2n1	-105*
COc1cc(C(=O)Nc2ccc3c(c2)CCN3C(C)=O)cc(OC)c1OC	97
COc1ccc(-c2csc(-c3ccccc3)n2)c(OC)c1	-202*
SMILES	aSyn 5UTR act
N/C(=N\OC(=O)Cc1ccc(Cl)cc1)c1ccccn1	-154*
CC(C)(C)n1ncc2c(=O)n(CC(=O)c3ccc(Cl)cc3)cnc21	-197*
Cc1cc2oc3cc(NCCC4CCCN4C)ccc3c(=O)c2cc1C (configuration not stated)	-184*
CC(C)CC(/C(O)=C(\C#N)c1nc2ccccc2[nH]1)N1C(=O)c2ccccc2C1=O (configuration not stated)	65
Cc1ccc2sc3ccc(NC(=O)c4ccccc4Cl)cc3c(=O)c2c1	-109*
O=C(Nc1ccc2oc(-c3ccccc3)nc2c1)c1cccnc1	-161*
Cc1cccc(NC(=O)c2ccc(N3CCCCC3)c([N+](=O)[O-])c2)n1	-157*
O=C(Nc1cnc2ccccc2c1)c1ccncc1	-110*
CCOc1ccc(NC(=O)Nc2ccc(Br)cn2)cc1	-105*
c1ccc(Oc2cc(-n3cccn3)ncn2)cc1	-140*
Nc1nc(SCc2ccccc2)ns1	-89*
COc1ccc(C2=NC(c3ccccc3)CO2)cc1 (configuration not stated)	-118*
c1ccc(CCCc2nc(-c3ccccn3)no2)cc1	-70*
Clc1ccc(-c2n[nH]c3c2Cc2ccccc2-3)cc1Cl	-66*
COc1ccc(-c2cc(C(F)(F)F)nc(S(=O)(=O)CCC(=O)N3CCOCC3)n2)cc1	-76*
Nc1c(-c2ccccc2)cnc2cc(-c3ccccc3)nn12	-121*
N/C(=N\OC(=O)c1ccccc1Cl)c1ccccn1	84
COc1ccc2nc(C)cc(N/N=C/c3cccc(OC)c3O)c2c1	100
Cc1nn(C)c(C(=O)Nc2ccc(Br)cc2F)c1Br	-110*
O=C(N/N=C/C=C/c1ccccc1)c1n[nH]c2c1CCC2	70
Oc1cccc(N2Cc3ccccc3C2)c1	-82*
CN1CCN(C(=O)c2ccc3c(c2)NC(=O)/C(=C/c2ccccc2)S3)CC1	-88*
CC(/C=N/NC(=O)c1ccccc1C)=C\c1ccccc1	-136*
CN1CCc2c(sc(/N=C/c3c[nH]c4ccccc34)c2C#N)C1	-68*
Cc1nc2cc(-c3ccccc3)sc2c(=O)n1N	111
SMILES	aSyn 5UTR act
O=C(Nc1nc2cc3c(cc2s1)OCCO3)c1ccc(N2C(=O)CCC2=O)cc1	-65*
COc1ccc(/C=C/C(=O)Nc2ccccc2C(=O)O)cc1	83
COC(=O)c1cnn(-c2cc(Oc3cccc(C)c3)ncn2)c1N	-138*
COc1ccc(NC(=O)CSc2nc(SC)ns2)cc1	-145*
COc1ccc(NC(=O)c2cc(CN3C(=O)c4ccccc4C3=O)ccc2OC)cn1	-86*
CCOC(=O)CSc1nc2cc(C)ccc2cc1C#N	-150*
CCc1nnc(NC(=O)c2csc3c2CCC(C)C3)s1 (configuration not stated)	-67*
COc1cccc(C(=O)Nc2cnn(C(C)C)c2)c1	-114*
Cc1cccc(/C=C2\CCC(=C3SCCCS3)C2=O)c1	85
Cc1cccc(-c2noc(C3CCCCC3)n2)c1	-150*
Cc1cc(C)n(CCc2nc(-c3ccc(-c4ccccc4)cc3)cs2)n1	-71*
C/C(=N/N=C(\C)c1ccccc1O)c1ccccc1O	-115*
Cc1cccc2c(N=Nc3ccccc3)c(O)[nH]c12	-112*
CCOC(=O)c1cccc(NC(=O)c2ccc3c(c2)OCO3)c1	-126*
CCC1=[N+](CC(=O)c2ccc(C)cc2)CCn2c(C)ccc21	-194*
CCOC(=O)c1c(C)nn(-c2ccc(NC(=O)/C=C/C(=O)O)cc2)c1C	92
COC(=O)c1ccc(NC(=O)c2cccc(C)c2)cc1	-65*
CCCc1cc(C(=O)Nc2cccc(C(C)=O)c2)no1	-80*
Cc1ccc(-c2cc(-c3ccccc3Cl)[nH]n2)c(O)c1	-221*
O=C(N/N=C/c1ccc(OC(=O)c2ccccc2Br)cc1)c1ccccn1	-90*
Cc1ccnc2nc(NC(=O)c3ccco3)nn12	-81*
O=C(Nc1ccccc1)OCc1ccccn1	-102*
CCOC(=O)c1ccc(NC(=O)N(CC)CC)cc1	-115*
O=C(NC1CCCCC1)C(=S)NCCc1ccccc1	-62*
COc1ccccc1C(=O)n1nc(-c2ccccc2)nc1NCc1ccco1	-88*
SMILES	aSyn 5UTR act
CC1=NN(c2ccccc2)C(=O)C1N=Nc1ccccc1 (configuration not stated)	-222*
COc1ccc(/C(N)=N/OC(=O)CC2CCCCC2)cc1	-111*
COc1ccccc1C(=O)Nc1ccc2c(c1)CN(C(=O)CSC)CC2	-109*
Cc1cc(/C=C2\SC(N)=NC2=O)c(C)n1-c1ccccc1	-112*
O=C(Nc1ccncc1)c1ccc2ccccc2c1	-135*
CS(=O)(=O)c1ccc(C(=O)Nc2ccc(-c3nc4ccccc4[nH]3)cc2)cc1	-67*
CN1CCN(C2=C(Cl)C(=O)N(C3CCCCC3)C2=O)CC1	-84*
N/C(=N\OC(=O)c1ccc(Cl)cc1)c1ccc(Cl)cc1	-122*
Cc1ccc(NC(=O)c2ccc(OC(=S)N3CCOCC3)cc2)cc1	-75*
COc1ccc2cc(C(N)=O)c(=Nc3ccc(C)cc3)oc2c1	-62*
O=C(Nc1ccc2oc(-c3ccccc3F)nc2c1)c1ccccc1F	-188*
CC(=O)c1c(C)oc2c1C(=O)c1ccccc1C2=O	-62*
O=C(COc1ccc([N+](=O)[O-])cc1)Nc1nc(-c2ccccn2)cs1	57
[O-][n+]1c2ccccc2c2n1CCCN=C2c1ccc(Cl)cc1	-149*
COCCNc1c(-c2ccc(OC)cc2)nc2ccc(Cl)cn12	-117*

Compound activity from PubChem BioAssay.
